Data from PubChem BioAssay (EPA / NIEHS).
Values joined by “and” are separate entries in the source; they are usually repeats but may differ in a detail not shown here. Equal entries are not always repeated. Records with an inconclusive call do not appear. Where a structure was tested more than once in an assay, its records may differ in their call. Active and inactive are the calls of the source. Rule for the calls, unless noted: active = hit-call score of the fitted dose curve at least 0.9, where 1 is the maximum; inactive = score below 0.9.

Columns and labels:
[1] = IUF_NPC1b_proliferation_BrdU_72hr: Leibniz Research Institute for Environmental Medicine (IUF) 72-hour Neural Progenitor Cell Bromodeoxyuridine (BrdU) Proliferation Assay (NPC1b) (AID 2284207)
Procedure, shortened: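 BrdU luminescence ELISA quantified DNA synthesis over the last 16 h of a 72 h exposure, fitted against DMSO. Primary hNPC spheres from gestational week 16-19 cortex grown with EGF/FGF at 37C, pH 7.2-7.6.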

[2] = IUF_NPC1a_proliferation_area_72hr: Leibniz Research Institute for Environmental Medicine (IUF) 72-hour Neural Progenitor Cell Proliferation Area Assay (NPC1a) (AID 2284208)
Procedure, shortened: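 Single 0.25–0.35 mm human fetal neural progenitor spheres in proliferation medium with EGF and FGF, exposed 72 h from plating without renewal at 37C, pH 7.2-7.6. Sphere area growth measured by automated phase-contrast imaging, relative to DMSO.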

[3] = IUF_NPC1_viability_72hr: Viability Assessment at 72 hours in the Leibniz Research Institute for Environmental Medicine (IUF) Neural Progenitor Cell Proliferation Assay (NPC1) (AID 2284209)
Procedure, shortened: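 Each well receives one 0.3 mm progenitor sphere from fetal brain cortex; test chemical is added at plating and left three days. Viability comes from alamar blue fluorescence, multiplexed with LDH and BrdU readouts in the same well.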

[4] = CCTE_Mundy_HCI_Cortical_Synap_Neur_Matur_NeuriteSpotCountPerNeuriteLength: CCTE's Synaptogenesis and Neurite Maturation Assay in rat cortical cells for Neurite Spot Count per Neurite Length, Mundy Lab (AID 2284210)
Procedure, shortened: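 Rat primary cortical cultures, AraC added at DIV 5 to suppress glia; chemical exposure from DIV 7 to DIV 12. Fixed cells stained for MAP2 and synaptophysin plus Hoechst; synaptophysin puncta per neurite length quantified by high-content imaging, relative to DMSO.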

[5] = CCTE_Mundy_HCI_Cortical_Synap_Neur_Matur_BPCount: CCTE's Synaptogenesis and Neurite Maturation Assay in rat cortical cells for Branch Point Count, Mundy Lab (AID 2284211)
Procedure, shortened: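 Branch point number is quantified by automated imaging of fluorescently labelled neurites and synapses in rat primary cortical neurons exposed from DIV 7 to DIV 12. Activity is analysed relative to DMSO negative control.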

[6] = CCTE_Mundy_HCI_Cortical_NOG_NeuriteCount: CCTE's Neurite Outgrowth Assay in rat cortical cells for Neurite Count, Mundy Lab (AID 2284212);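 note: cells fixed about two days after chemical exposure began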
Procedure, shortened: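 Neurite number per cell from high-content imaging of betaIII-tubulin immunostaining, with Hoechst nuclear counterstain.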

[7] = CCTE_Mundy_HCI_Cortical_NOG_NeuriteLength: CCTE's Neurite Outgrowth Assay in rat cortical cells for Neurite Length, Mundy Lab (AID 2284213);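 for AC50: neurites imaged about 48 to 50 h after chemical exposure began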
Procedure, shortened: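 Neurite length was read by high-content imaging of βIII-tubulin-labelled neurites in rat primary cortical cultures. Activity was fitted relative to DMSO.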

[8] = CCTE_Mundy_HCI_Cortical_Synap_Neur_Matur_NeuriteLength: CCTE's Synaptogenesis and Neurite Maturation Assay in rat cortical cells for Neurite Length, Mundy Lab (AID 2284214)
Procedure, shortened: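 Neurite length in rat primary cortical cultures is imaged after MAP2, synaptophysin and Hoechst staining. Dosing starts DIV 7, ending DIV 12; DMSO serves as negative control and baseline.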

[9] = CCTE_Mundy_HCI_Cortical_Synap_Neur_Matur_NeuriteSpotCountPerNeuron: CCTE's Synaptogenesis and Neurite Maturation Assay in rat cortical cells for Neurite Spot Count per Neuron Count, Mundy Lab (AID 2284215)
Procedure, shortened: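 Rat primary cortical cultures given AraC at DIV 5, dosed from DIV 7 to DIV 12 with media change. Fixed, stained for MAP2, synaptophysin and Hoechst; neurite-associated synaptophysin puncta per neuron quantified by high-content imaging versus DMSO.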

[10] = CCTE_Mundy_HCI_Cortical_Synap_Neur_Matur_SynapseCount: CCTE's Synaptogenesis and Neurite Maturation Assay in rat cortical cells for Synapse Count, Mundy Lab (AID 2284218)
Procedure, shortened: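 Synapse count per neuron is measured in rat cortical neurons exposed to chemicals between DIV 7 and DIV 12, with glial growth arrested by AraC at DIV 5. Synaptophysin and MAP2 staining is imaged automatically; activity is fitted relative to DMSO.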

[11] = CCTE_Mundy_HCI_hN2_NOG_NeuriteCount: CCTE's Neurite Outgrowth Assay in human hN2 cells for Neurite Count, Mundy Lab (AID 2284219; active = hit-call score of the fitted dose curve at least 0.9, where 1 is the maximum)
Procedure, shortened: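 In this morphology assay, hNP1-derived neurons received test chemical 2 h post-plating and were fixed two days later in warm paraformaldehyde/sucrose containing Hoechst 33342. Neurites, labelled by rabbit anti-βIII-tubulin (1:800) and Alexa Fluor-488 (1:500), were counted automatically.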

[12] = CCTE_Mundy_HCI_hN2_NOG_NeuriteLength: CCTE's Neurite Outgrowth Assay in human hN2 cells for Neurite Length, Mundy Lab (AID 2284220; active = hit-call score of the fitted dose curve at least 0.9, where 1 is the maximum)
Procedure, shortened: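 Read-out is neurite length from high-content imaging of βIII-tubulin/Alexa Fluor-488-labelled neurons, referenced to DMSO controls.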

[13] = CCTE_Mundy_HCI_Cortical_Synap_Neur_Matur_NeuriteCount: CCTE's Synaptogenesis and Neurite Maturation Assay in rat cortical cells for Neurite Count, Mundy Lab (AID 2284222);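 for outcome: exposure from day 7 to day 12 in vitro with readout at day 12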
Procedure, shortened: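 Rat cortical neurons, 96-well; AraC DIV 5; chemical + media change DIV 7; end DIV 12. Fix PFA/Hoechst, anti-MAP2 + anti-synaptophysin IF. HCI neurite count vs DMSO baseline.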

[14] = CCTE_Mundy_HCI_Cortical_Synap_Neur_Matur_CellBodySpotCount: CCTE's Synaptogenesis and Neurite Maturation Assay in rat cortical cells for Cell Body Spot Count, Mundy Lab (AID 2284223)
Procedure, shortened: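 Primary rat cortical cultures, AraC added at DIV 5; dosed DIV 7 through DIV 12 […]. Fixed, stained for MAP2 and synaptophysin with Hoechst; cell body-associated synaptophysin puncta per neuron counted by high-content imaging, loss vs DMSO.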

[15] = CCTE_Mundy_HCI_hNP1_Pro_ResponderAvgInten: CCTE's Proliferation Assay in human neuroprogenitor cells, Mundy Lab (AID 2284224; active = hit-call score of the fitted dose curve at least 0.9, where 1 is the maximum;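 note: human neural progenitor cells hNP1 derived from WA09 embryonic stem cells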)
Procedure, shortened: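 Proliferation read as average intensity of BrdU-positive cells, imaged at 26.25 h post-dosing: chemical exposure started after 40–44 h culture, BrdU during final 4 h, paraformaldehyde fixation. Positive-direction fit relative to DMSO.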

[16] = UKN2_HCS_IMR90_neural_migration: University of Konstanz (UKN) Leist Lab Neural Crest Cell Migration Assay in human induced IMR90 Pluripotent Stem Cells (UKN2) (AID 2284204); settings: actives raise or lower the signal
Procedure, shortened: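 iPSC-derived IMR90 neural crest cells seeded around stoppers on PLO/laminin/fibronectin; migration started in N2-S medium with EGF/FGF, compounds added after 24 h for 24 h. Migration into cell-free area imaged after calcein-AM/Hoechst staining; bidirectional fit versus DMSO.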

[17] = UKN4_HCS_LUHMES_neurite_outgrowth: University of Konstanz (UKN) Leist Lab Neurite Outgrowth Assay in human LUHMES cells (UKN4) (AID 2284206); settings: actives raise or lower the signal
Procedure, shortened: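 2-day-differentiated LUHMES, 24 h cpd exposure, live calcein-AM + H-33342 stain, HCS fluorescence imaging of neurite area; DMSO = baseline, bidirectional fit.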

[18] = TAMU_PeakParms_SingleDonor1434_Chronotropy: Texas A&M University (TAMU) 1.5-hr Human Induced Pluripotent Stem Cell (iPSC)-derived Cardiomyocytes Calcium (Ca+2) Flux Assay for Cardiotoxicity: Chronotropy (changes in peak frequency) (AID 2284217); settings: actives raise or lower the signal
Procedure, shortened: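 Beat rate, as mean Ca2+-flux peak frequency, was read from donor 1434 iPSC cardiomyocytes 90 min after exposure to 0.2–100 uM test chemical (0.5% DMSO). Wells that stopped beating were excluded; EC05 from bidirectional DMSO-referenced fitting.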

[19] = CCTE_Mundy_HCI_hN2_NOG_NeuronCount: CCTE's Neurite Outgrowth Assay in human hN2 cells for Neuron Count, Mundy Lab (AID 2284221; active = hit-call score of the fitted dose curve at least 0.9, where 1 is the maximum)
Procedure, shortened: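 Read-out is the number of betaIII-tubulin-positive neurons imaged by automated high-content analysis, with DMSO as negative control.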

[20] = BSK_BT_PBMCCytotoxicity: PBMC Cytotoxicity Assessment in the BioMAP Diversity Plus: BT Assay (AID 2284225); settings: primary human B cells with PBMC;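 note: PBMC viability measured by Alamar Blue dye reduction fluorescence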
Procedure, shortened: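 75,000 cells/well; cpd 1 h → SEB + TSST-1 (20 ng/mL final each) → 90 h → Alamar Blue 6 h → fluor. 546/580 nm. DMSO = neg. control/baseline.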

COP(N)(=O)SC (stereo not drawn)
outcome [1]: inactive
outcome [2]: inactive
outcome [3]: inactive
outcome [4]: inactive
AC50 [5]: 0.0258 µM (active)
outcome [5]: inactive
outcome [6]: inactive
outcome [7]: inactive
outcome [8]: inactive
outcome [9]: inactive
outcome [10]: inactive
outcome [11]: inactive
outcome [12]: inactive
outcome [13]: inactive
outcome [14]: inactive

C=CCC1=C(C)[C@@H](OC(=O)[C@@H]2[C@@H](C=C(C)C)C2(C)C)CC1=O
AC50 [4]: 20.5 µM (active)
AC50 [5]: 26.6 µM (active)
outcome [6]: inactive
outcome [7]: inactive
AC50 [8]: 23.9 µM (active)
AC50 [9]: 22.1 µM (active)
AC50 [10]: 22.2 µM (active)
AC50 [13]: 23.7 µM (active)
AC50 [14]: 21.8 µM (active)
outcome [15]: inactive

CN(C)C(=S)SSC(=S)N(C)C
AC50 [16]: 1.72 µM (active)
AC50 [1]: 50.1 µM (active)
AC50 [2]: 67.2 µM (active)
AC50 [3]: 74.6 µM (active)
AC50 [4]: 0.0765 µM (active)
AC50 [5]: 0.0767 µM (active)
AC50 [6]: 0.0733 µM (active)
AC50 [7]: 0.0588 µM (active)
AC50 [8]: 0.0549 µM (active)
AC50 [9]: 0.0745 µM (active)
AC50 [10]: 0.0587 µM (active)
AC50 [13]: 0.0585 µM (active)
AC50 [14]: 0.0783 µM (active)
AC50 [15]: 77.1 nM (active)

C=CCC1=C(C)C(OC(=O)C2C(C=C(C)C)C2(C)C)CC1=O (stereo not drawn)
AC50 [17]: 9.08 µM (active)
outcome [4]: inactive
outcome [5]: inactive
outcome [6]: inactive
outcome [7]: inactive
outcome [8]: inactive
outcome [9]: inactive
outcome [10]: inactive
outcome [13]: inactive
outcome [14]: inactive

CCCCNC(=O)OCC#CI
outcome [18]: inactive

COP(=S)(OC)Oc1nc(Cl)c(Cl)cc1Cl
outcome [1]: inactive
outcome [2]: inactive
outcome [3]: inactive
AC50 [5]: 24.8 µM (active)
AC50 [6]: 25.9 µM (active)
AC50 [7]: 23.1 µM (active)
AC50 [8]: 25.9 µM (active)
AC50 [9]: 20.7 µM (active)
AC50 [10]: 22.4 µM (active)
AC50 [13]: 27.9 µM (active)
outcome [14]: inactive

CNC(=O)ON=CC(C)(C)SC
outcome [1]: inactive
outcome [2]: inactive
outcome [3]: inactive
outcome [4]: inactive
outcome [5]: inactive
outcome [6]: inactive
outcome [7]: inactive
outcome [8]: inactive
outcome [9]: inactive
outcome [18]: inactive
outcome [10]: inactive
outcome [11]: inactive
outcome [12]: inactive
outcome [19]: inactive
outcome [13]: inactive
outcome [14]: inactive

Oc1ccccc1-c1ccccc1
AC50 [18]: 45.1 µM (active)

C=CC1(C)OC(=O)N(c2cc(Cl)cc(Cl)c2)C1=O (stereo not drawn)
outcome [16]: inactive
outcome [1]: inactive
outcome [2]: inactive
outcome [3]: inactive
outcome [4]: inactive
outcome [5]: inactive
outcome [6]: inactive
outcome [7]: inactive
outcome [8]: inactive
outcome [9]: inactive
outcome [10]: inactive
outcome [13]: inactive
outcome [14]: inactive
outcome [15]: inactive

CCOc1cc(Oc2ccc(C(F)(F)F)cc2Cl)ccc1[N+](=O)[O-]
outcome [16]: inactive
outcome [1]: inactive
outcome [2]: inactive
outcome [3]: inactive
AC50 [4]: 14.3 µM (active)
AC50 [5]: 14.8 µM (active)
AC50 [7]: 50 µM (active)
AC50 [8]: 16.1 µM (active)
AC50 [9]: 11.6 µM (active)
AC50 [10]: 11.9 µM (active)
AC50 [13]: 16.6 µM (active)
AC50 [14]: 14.3 µM (active)
AC50 [15]: 10900 nM (active)

COc1cnc(OC)n2nc(NS(=O)(=O)c3c(OCC(F)F)cccc3C(F)(F)F)nc12
outcome [20]: inactive

CCCCC(CC)COC(=O)c1ccccc1C(=O)OCC(CC)CCCC (stereo not drawn)
outcome [16]: inactive
outcome [1]: inactive
outcome [2]: inactive
outcome [3]: inactive
AC50 [4]: 8.06 µM (active) and 7.58 µM (active)
AC50 [5]: 3.03 µM (active)
AC50 [7]: 8.99 µM (active) and 15 µM (active)
AC50 [8]: 3.85 µM (active) and 4.26 µM (active)
AC50 [9]: 5.47 µM (active) and 3.59 µM (active)
AC50 [18]: 50 µM (active)
AC50 [10]: 6.28 µM (active) and 4 µM (active)
outcome [11]: inactive
outcome [12]: inactive
outcome [19]: inactive
AC50 [13]: 4.84 µM (active)
AC50 [14]: 8.27 µM (active) and 7.64 µM (active)
AC50 [15]: 9.27 µM (active) and 3.62 µM (active)
